Screening data deposited in PubChem by National Center for Advancing Translational Sciences (NCATS).
D2 antagonist: D2 dopamine receptor (human) antagonism. P14416. HEK293 TREx D2 cells, calcium flux, dopamine EC80. inhibition, % at 10 µM. 340,000 compounds, 2% hits. AID 485344; in the data active = inhibition above about 30%; inactive = below that, where a call was filed; also: 0% is about no effect
Target sequence (P14416 whole entry, looked up): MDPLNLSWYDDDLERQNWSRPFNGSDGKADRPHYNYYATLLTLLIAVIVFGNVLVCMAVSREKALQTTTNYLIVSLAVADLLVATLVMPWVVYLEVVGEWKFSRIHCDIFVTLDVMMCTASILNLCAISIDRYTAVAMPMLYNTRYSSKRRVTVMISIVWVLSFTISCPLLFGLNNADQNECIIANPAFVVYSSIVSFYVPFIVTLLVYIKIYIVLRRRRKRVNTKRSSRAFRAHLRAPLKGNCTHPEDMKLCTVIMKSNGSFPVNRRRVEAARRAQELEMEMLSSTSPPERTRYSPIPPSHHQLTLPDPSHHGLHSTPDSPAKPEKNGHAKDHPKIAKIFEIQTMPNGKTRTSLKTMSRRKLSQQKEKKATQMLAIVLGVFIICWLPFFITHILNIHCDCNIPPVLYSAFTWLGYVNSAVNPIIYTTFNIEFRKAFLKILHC
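In this primary screen, negative modulation is detected by tracking calcium flux after an EC80 dopamine challenge in inducible HEK293 T-REx D2 cells preexposed to test compound for 180 s.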
D2 PAM-1: positive allosteric modulators of human D2 dopamine receptor. P14416. HEK293 T-REx D2, calcium flux, EC20 dopamine potentiation. potentiation, % at 10 µM. 340,000 compounds, 0.34% hits. AID 485347;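 active = potentiation over 3 SD above the plate norm, cut at about 30% in these data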; also: 0% is about no effect
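Primary screen. Calcium kinetics in induced HEK293 T-REx D2 cells: compound pre-addition 180 s, EC20 dopamine, 180 s more.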
D2 ag-1: human D2 receptor agonism in beta-arrestin assay | P14416 | activation, % (concentration not given with the values) | DiscoveRx PathHunter D2 beta-arrestin, luminescence, 90 min; 100% = 57 uM dopamine signal | 360,000 compounds, 0.084% hits; in the data active = activation above about 40%; inconclusive = between about 15% and that limit
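Agonist mode: compounds alone added to overnight-plated D2 PathHunter cells for 90 min at 37 C, with 57 uM final dopamine (EC100) defining full response. Beta-arrestin recruitment detected by chemiluminescent reagent, read after 1 h at ambient temperature.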
D2 PAM-2: human D2 receptor positive allosteric modulation. P14416. DiscoveRx D2 beta-arrestin cells, luminescence, 90 min; 100% = 57 uM dopamine signal. potentiation, % (test concentration not listed). 360,000 compounds, 0.23% hits; in the data active = potentiation above about 50%; inconclusive = mostly about 30% to 49%
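D2 cells co-treated with compound plus 50 nM dopamine (EC20) for 90 min at 37 deg C to detect potentiation. Beta-arrestin recruitment was read as enzyme-fragment luminescence after 1 h at ambient temperature. Full response was set by 57 uM dopamine.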
D2 ag-2: D2 dopamine receptor (human) agonism; HEK293 T-REx D2 cells, calcium flux agonist mode; P14416; AID 485358; activation, % at 2 µM; 340,000 compounds, 0.53% hits;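 active = activation over 3 SD above normal in the single-dose calcium agonist read, cut at about 30% in these data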; also: 0% is about no effect
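HEK293 Trex D2 cells, tetracycline-induced, o/n 30 C 5% CO2; no-wash Ca dye, RT 30–90 min; 10-cycle baseline, 23 nl cpd added, kinetic Ca read 180 s; agonist hits = positive Ca response.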
Active calls of the source: *; ? = inconclusive; . = not tested or not shown. Only some compounds are listed: those with a hit (about 2.4% of all), similar ones and a draw of the others.

SMILES | D2 antagonist | D2 PAM-1 | D2 ag-1 | D2 PAM-2 | D2 ag-2
COc1cccc(/C=N/N2C(=O)CSC2=S)c1O | 10.3 | -1.9 | 4.9 | -2.1 | -0.2
COc1ccc(NC(=O)C2CCCN(c3cc(C)nc4ncnn34)C2)cc1 (centres undefined) | 30.1* | -11.0 | 2.1 | 3.2 | 0.3
C/C(=N\NC(=O)c1c(C)nc2ccccn12)c1ccccc1F | 31.5* | -0.5 | -1.0 | -1.1 | -0.3
CSCC[C@H](N)C(=O)NCC1CCC(C(=O)Nc2ccc3c(c2)OCO3)CC1 (some centres undefined) | -25.3 | -12.4 | -2.8 | -43.1 | 0.0
c1cc(CNc2ccc3c(c2)OCCO3)ccn1 | -6.7 | 31.1* | -0.3 | 14.9 | 1.8
CCc1ccc(NC(=O)c2cc3nc(-c4ccc(C)cc4)cc(C(F)(F)F)n3n2)cc1 | . | 6.9 | . | . | 0.0
COc1ccc(-c2nc(SCC(=O)NCc3nc4ccccc4n3C)n3[nH]c(=O)cc3n2)cc1 | . | -5.7 | . | . | -0.2
COc1cc(C(=O)NCCc2sc(-c3cccc(F)c3)nc2C)cc(OC)c1OC | . | -15.1 | . | . | -0.1
CN(c1ccc(OCC(=O)N2CCOCC2)cc1)S(=O)(=O)c1ccc(Cl)cc1 | 35.4* | -9.7 | -0.6 | -2.1 | -0.2
Cc1cc(OCCN2CCOCC2)ccc1Cl | 46.5* | -1.6 | 4.8 | -6.6 | 0.4
O=C(c1ccccc1)c1c2c(cc3sc4ccccc4[n+]13)-c1cccc3cccc-2c13 | 44.5* | -20.5 | 4.7 | 7.7 | 60.3*
COc1cccc(Cn2c(=O)n(-c3cccc(Cl)c3C)c(=O)c3c4c(sc32)CN(C(C)=O)CC4)c1 | . | -6.5 | . | . | 0.2
Cc1ccc(NC(=O)C(C)[n+]2ccccc2)cc1[N+](=O)[O-] (centres undefined) | 59.9* | -18.5 | -2.9 | -18.7 | -0.2
O=C(CN1CCCCCC1)Nc1ccc(Br)cc1 | 76.8* | -23.4 | 7.0 | -19.4 | 1.8
COc1cc2c(cc1OC)C(c1ccc(F)cc1)N(c1ccc(F)cc1)C(=O)C2 (centres undefined) | . | 1.8 | . | . | 1.4
CCN(CC)c1ccc2cc(-c3nc(-c4ccc(OC)cc4)cs3)c(=O)oc2c1 | 71.0* | -19.0 | ? | 24.7 | 100.6*
COc1ccc(CC(=O)NCc2nc3cccnc3n2Cc2ccc(F)cc2)cc1OC | . | 11.7 | . | . | -0.2
COc1ccc(C(NC(=O)C2CCN(CCOc3ccc(F)cc3)CC2)c2cccs2)cc1 (centres undefined) | . | . | -4.4 | -16.7 | .
COc1ccc(N=C2S/C(=C\c3ccco3)C(=O)N2CC(C)C)cc1 | 35.6* | 10.0 | -3.0 | -24.1 | 0.5
COc1ccc(Cl)c2c1[nH]c1nc(SCc3ccccn3)nnc12 | 42.9* | -10.4 | 1.5 | -17.3 | -0.6
CC(CC(=O)N1CCN(C(=O)c2ccccc2)CC1)c1ccccc1 (centres undefined) | 38.0* | -4.8 | 1.2 | -1.3 | 0.6
CCc1nn(CC(=O)N2CCN(c3cccc(C)c3C)CC2)c(=O)c2cc3sccc3n12 | . | 4.3 | . | . | -0.4
COc1ccccc1-c1cc(C(=O)N/N=C/c2ccc(C)s2)c2ccccc2n1 | 47.7* | -28.9 | -6.6 | -42.1 | -0.9
Cc1cccc(CCNC(=O)C2CCN(S(=O)(=O)c3c(C)nn(C)c3C)CC2)c1 | 32.3* | -11.1 | -1.7 | 8.6 | 0.0
COc1c(C)cc(NS(=O)(=O)c2ccc3c(c2)OCCO3)cc1C | . | 16.5 | . | . | -0.3
SMILES | D2 antagonist | D2 PAM-1 | D2 ag-1 | D2 PAM-2 | D2 ag-2
CCOC(=O)C1CCC(CN(Cc2ccc(Cl)cc2)S(=O)(=O)c2ccc(Br)cc2)CC1 (centres undefined) | . | 1.5 | . | . | -0.4
O=C(C[n+]1ccccc1)N/N=C/c1ccccc1F | -5.6 | -2.5 | -9.1 | -7.4 | 0.5
CCOc1ccc(/C=N/NC(=O)c2cc3c(OC)cc(OC)c(OC)c3[nH]2)cc1 | 55.7* | -19.7 | 11.3 | -1.6 | 0.4
COc1ccc(NC(=S)N2CCN(C(=O)c3ccco3)CC2)cc1 | 32.3* | -9.2 | -2.6 | -5.1 | 2.8
CN(Cc1cccc(F)c1)C(=O)c1ccc(S(=O)(=O)N2CCCCCC2)cc1 | . | . | 5.8 | 4.4 | .
O=[N+]([O-])c1ccccc1OCCCNCc1ccccc1 | 37.6* | -17.3 | -3.5 | -18.9 | 0.4
O=C(NCC(c1ccco1)N1CCCC1)c1cn(Cc2ccccc2)nc1-c1ccccc1 (centres undefined) | -5.9 | -4.6 | 0.4 | -22.6 | -0.1
CCOc1ccc(NC(=O)Nc2nnc(N3CCCCC3C)s2)cc1 (centres undefined) | . | 3.4 | . | . | 7.9
COCCn1nnnc1SCC(=O)c1ccc(F)cc1 | 38.8* | 4.6 | -7.6 | -18.6 | 1.0
CCOc1ccc(NC(=O)N(Cc2c[nH]c3ccccc23)C2CCCCCC2)cc1 | . | 8.4 | . | . | 0.6
C=CCN(c1ccccc1)S(=O)(=O)c1cccc(C(=O)Nc2nnc(SCC)s2)c1 | 42.6* | -7.0 | 1.5 | 5.1 | -0.2
COc1cccc(N2CCN(C(=O)c3cnn(-c4ccccc4Cl)c3C3CCN(C(=O)OC(C)(C)C)CC3)CC2)c1 | . | 5.3 | . | . | -1.3
O=C(NCCCN1CCN(c2ccccc2)CC1)c1ccc2nc(CCc3ccccc3)oc2c1 | . | -23.2 | . | . | .
COc1ccc(NC(=O)CCc2nc3c(C)nn(-c4ccc(C)cc4)c3n(C)c2=O)c(OC)c1 | . | -0.1 | . | . | 1.5
CN(Cc1cnn(Cc2ccccc2)c1)C(=O)c1cccc(S(=O)(=O)N2CCOCC2)c1 | 5.9 | -7.1 | 6.7 | -1.8 | 1.0
COc1ccc(C(CNC(=O)COc2ccc(F)cc2Br)N2CCCC2)cc1 (centres undefined) | 1.4 | 42.1* | -3.2 | -21.4 | -0.7
Cn1c(-n2cccc2)c(-c2c(-c3ccc(F)cc3)[nH]c3c2c(=O)n(C)c(=O)n3C)c(=O)n(C)c1=O | . | 19.3 | . | . | 1.6
Cc1ccc(NC(=O)CSc2nc3c(oc4ccccc43)c(=O)n2Cc2ccco2)cc1 | . | -6.2 | . | . | 0.5
COc1ccc(CCNC(=O)c2nonc2N)cc1OC | 7.1 | -0.9 | 1.0 | -15.0 | 0.4
COc1cc2c(cc1OC)C(c1cc3cc4c(cc3[nH]c1=O)OCO4)N(C(=O)C1CC1)CC2 (centres undefined) | 32.6* | -6.9 | 0.5 | 4.6 | -0.5
Cc1cc(C(=O)NNC(=S)NC(C)c2ccccc2)c2ccccc2n1 (centres undefined) | 45.0* | 5.2 | -12.9 | -40.7 | -0.5
CCOC(=O)c1nnn(-c2nonc2N)c1CN1CCCCCC1 | 15.3 | -5.8 | 0.1 | -2.0 | -0.1
COc1ccc(CC(=O)Nc2ccc(S(=O)(=O)Nc3nccs3)cc2)cc1 | 25.5 | -2.6 | -2.8 | -1.2 | -0.3
CN(C)c1ccc(N=Cc2cccn2C)cc1 | -22.8 | 30.7* | 5.9 | -20.4 | -0.1
CC(NC(=O)c1ccccc1Br)c1nnc(SCC(=O)NC2=NCCS2)n1C (centres undefined) | 3.0 | -6.9 | -0.9 | -4.2 | -0.2
CC(=O)NCCCC(=O)NNC1CC(=O)N(c2cccc(Cl)c2)C1=O (centres undefined) | 37.1* | -0.5 | -4.0 | -5.2 | 0.4
